According to the supplement of paper PMC11732987, “Enantioselective OTUD7B fragment discovery through chemoproteomics screening and high-throughput optimisation” (Communications Chemistry, 2025):

Legend:
Test in all cases: log2 ratio of Biotin-Ahx-Ub-VS probe labelling (fragment/DMSO); higher = less target engagement (more negative = stronger competition), active = hit call of the paper (q ≤ 0.05, log2 ratio ≤ -1)
Conditions in all cases: compound concentration: 200 uM; treatment time: 3 h
[1] = biological target: T1, OTUD6B (UniProt Q8N6M0)
T1 sequence (whole entry): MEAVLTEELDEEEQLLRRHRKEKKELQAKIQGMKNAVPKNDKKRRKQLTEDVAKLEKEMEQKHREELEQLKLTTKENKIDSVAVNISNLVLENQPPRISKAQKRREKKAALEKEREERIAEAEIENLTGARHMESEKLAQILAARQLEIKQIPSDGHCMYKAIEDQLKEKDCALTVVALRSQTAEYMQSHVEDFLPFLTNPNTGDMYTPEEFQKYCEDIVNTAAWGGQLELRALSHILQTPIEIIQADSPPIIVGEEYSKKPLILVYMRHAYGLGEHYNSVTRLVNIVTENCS
In short: (§1)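 Fragment (200 µM) or vehicle was incubated for 3 h with triplicate HEK293T lysate samples of 495 µg, which were then treated with Biotin-Ahx-Ub-VS at 0.5 µM final for 1 h. Labelled DUBs were enriched on NeutrAvidin, digested with LysC and trypsin, and analysed by diaPASEF LC-MS/MS. Values are average log2 fragment/vehicle ratios from an unpaired t-test on global-median-normalised Spectronaut label-free quantities, using proteins with ≥2 unique peptides.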

[2] = biological target: T2, OTUD7B (UniProt Q6GQQ9)
T2 sequence (whole entry): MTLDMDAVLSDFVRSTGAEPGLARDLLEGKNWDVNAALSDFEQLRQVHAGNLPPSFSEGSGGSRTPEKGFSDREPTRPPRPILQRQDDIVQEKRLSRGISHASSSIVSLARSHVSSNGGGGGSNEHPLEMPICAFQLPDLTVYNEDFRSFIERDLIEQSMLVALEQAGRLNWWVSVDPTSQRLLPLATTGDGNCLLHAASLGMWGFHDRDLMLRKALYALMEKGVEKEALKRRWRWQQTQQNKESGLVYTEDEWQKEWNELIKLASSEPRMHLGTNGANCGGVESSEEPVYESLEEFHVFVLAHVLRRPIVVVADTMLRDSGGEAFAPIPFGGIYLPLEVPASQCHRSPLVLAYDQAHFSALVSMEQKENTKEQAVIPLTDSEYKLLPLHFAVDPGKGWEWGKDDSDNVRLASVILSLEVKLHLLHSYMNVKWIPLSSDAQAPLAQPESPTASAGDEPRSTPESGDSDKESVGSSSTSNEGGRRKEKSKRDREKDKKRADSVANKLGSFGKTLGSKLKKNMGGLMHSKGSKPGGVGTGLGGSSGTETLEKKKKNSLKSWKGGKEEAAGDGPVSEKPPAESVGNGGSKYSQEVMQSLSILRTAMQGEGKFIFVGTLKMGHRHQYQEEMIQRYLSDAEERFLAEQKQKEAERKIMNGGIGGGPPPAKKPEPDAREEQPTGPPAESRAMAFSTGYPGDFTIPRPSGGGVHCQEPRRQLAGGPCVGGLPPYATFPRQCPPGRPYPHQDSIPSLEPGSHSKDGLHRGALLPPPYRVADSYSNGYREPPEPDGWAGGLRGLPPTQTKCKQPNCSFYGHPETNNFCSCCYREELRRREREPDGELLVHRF
In short: as §1

[3] = biological target: PRPF8 (UniProt Q6P2Q9)
In short: as §1

[4] = biological target: T3, PSMD7 (UniProt P51665)
T3 sequence (whole entry): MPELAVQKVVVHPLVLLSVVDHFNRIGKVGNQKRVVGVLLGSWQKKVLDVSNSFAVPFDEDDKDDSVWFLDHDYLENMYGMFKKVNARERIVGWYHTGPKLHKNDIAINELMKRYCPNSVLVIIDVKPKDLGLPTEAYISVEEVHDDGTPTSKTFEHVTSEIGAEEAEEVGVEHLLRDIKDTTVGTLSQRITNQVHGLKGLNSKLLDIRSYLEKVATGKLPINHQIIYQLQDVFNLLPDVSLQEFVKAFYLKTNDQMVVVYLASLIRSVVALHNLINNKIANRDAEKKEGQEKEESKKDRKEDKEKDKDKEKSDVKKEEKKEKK
In short: as §1

[5] = biological target: UCHL1 (UniProt P09936)
UCHL1, sequence (P09936 whole entry, looked up): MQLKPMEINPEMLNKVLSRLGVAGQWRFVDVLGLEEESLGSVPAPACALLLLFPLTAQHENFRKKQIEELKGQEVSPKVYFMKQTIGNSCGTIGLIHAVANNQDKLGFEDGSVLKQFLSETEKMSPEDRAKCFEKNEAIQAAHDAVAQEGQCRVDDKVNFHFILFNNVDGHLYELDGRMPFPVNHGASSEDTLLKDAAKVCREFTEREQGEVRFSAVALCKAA
In short: as §1

[6] = biological target: T4, UCHL3 (UniProt P15374)
T4 sequence (whole entry): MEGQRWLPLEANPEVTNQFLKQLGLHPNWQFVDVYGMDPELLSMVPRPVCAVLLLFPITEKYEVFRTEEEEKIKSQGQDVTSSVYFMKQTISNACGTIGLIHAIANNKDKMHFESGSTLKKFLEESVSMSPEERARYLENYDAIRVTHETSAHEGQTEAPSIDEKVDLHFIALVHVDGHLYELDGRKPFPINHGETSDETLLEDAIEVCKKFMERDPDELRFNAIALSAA
In short: as §1

[7] = biological target: T5, UCHL5 (UniProt Q9Y5K5)
T5 sequence (whole entry): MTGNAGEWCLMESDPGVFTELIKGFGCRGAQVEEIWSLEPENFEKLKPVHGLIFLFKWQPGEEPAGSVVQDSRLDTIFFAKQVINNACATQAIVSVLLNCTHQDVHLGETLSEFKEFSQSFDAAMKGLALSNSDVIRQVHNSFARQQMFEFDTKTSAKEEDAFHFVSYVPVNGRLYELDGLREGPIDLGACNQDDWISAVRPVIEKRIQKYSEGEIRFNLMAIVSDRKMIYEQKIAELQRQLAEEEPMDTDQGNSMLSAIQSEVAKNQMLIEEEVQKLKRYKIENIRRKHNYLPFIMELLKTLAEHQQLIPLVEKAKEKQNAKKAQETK
In short: as §1

[8] = biological target: USP10 (UniProt Q14694)
USP10, sequence (Q14694 whole entry): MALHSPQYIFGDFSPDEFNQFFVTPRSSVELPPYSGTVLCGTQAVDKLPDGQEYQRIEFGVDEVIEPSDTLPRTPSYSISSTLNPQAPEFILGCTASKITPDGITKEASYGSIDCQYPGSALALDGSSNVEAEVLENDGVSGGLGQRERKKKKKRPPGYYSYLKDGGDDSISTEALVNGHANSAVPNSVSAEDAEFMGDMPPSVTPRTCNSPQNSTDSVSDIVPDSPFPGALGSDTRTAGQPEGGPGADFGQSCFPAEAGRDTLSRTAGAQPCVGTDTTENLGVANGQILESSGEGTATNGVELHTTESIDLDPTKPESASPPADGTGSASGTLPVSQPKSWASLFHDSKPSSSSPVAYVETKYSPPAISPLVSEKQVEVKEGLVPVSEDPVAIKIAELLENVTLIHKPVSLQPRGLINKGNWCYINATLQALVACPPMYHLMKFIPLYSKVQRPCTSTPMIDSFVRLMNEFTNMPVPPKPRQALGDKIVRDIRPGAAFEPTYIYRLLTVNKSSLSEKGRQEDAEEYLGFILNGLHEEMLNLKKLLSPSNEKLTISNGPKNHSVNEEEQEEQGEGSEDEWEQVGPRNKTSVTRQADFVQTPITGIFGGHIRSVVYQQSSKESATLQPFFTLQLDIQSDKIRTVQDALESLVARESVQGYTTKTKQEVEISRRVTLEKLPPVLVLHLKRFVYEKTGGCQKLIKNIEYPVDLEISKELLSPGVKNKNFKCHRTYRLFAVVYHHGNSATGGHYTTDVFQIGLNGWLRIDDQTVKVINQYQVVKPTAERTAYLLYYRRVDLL
In short: as §1

[9] = biological target: T6, USP15 (UniProt Q9Y4E8)
T6 sequence (whole entry): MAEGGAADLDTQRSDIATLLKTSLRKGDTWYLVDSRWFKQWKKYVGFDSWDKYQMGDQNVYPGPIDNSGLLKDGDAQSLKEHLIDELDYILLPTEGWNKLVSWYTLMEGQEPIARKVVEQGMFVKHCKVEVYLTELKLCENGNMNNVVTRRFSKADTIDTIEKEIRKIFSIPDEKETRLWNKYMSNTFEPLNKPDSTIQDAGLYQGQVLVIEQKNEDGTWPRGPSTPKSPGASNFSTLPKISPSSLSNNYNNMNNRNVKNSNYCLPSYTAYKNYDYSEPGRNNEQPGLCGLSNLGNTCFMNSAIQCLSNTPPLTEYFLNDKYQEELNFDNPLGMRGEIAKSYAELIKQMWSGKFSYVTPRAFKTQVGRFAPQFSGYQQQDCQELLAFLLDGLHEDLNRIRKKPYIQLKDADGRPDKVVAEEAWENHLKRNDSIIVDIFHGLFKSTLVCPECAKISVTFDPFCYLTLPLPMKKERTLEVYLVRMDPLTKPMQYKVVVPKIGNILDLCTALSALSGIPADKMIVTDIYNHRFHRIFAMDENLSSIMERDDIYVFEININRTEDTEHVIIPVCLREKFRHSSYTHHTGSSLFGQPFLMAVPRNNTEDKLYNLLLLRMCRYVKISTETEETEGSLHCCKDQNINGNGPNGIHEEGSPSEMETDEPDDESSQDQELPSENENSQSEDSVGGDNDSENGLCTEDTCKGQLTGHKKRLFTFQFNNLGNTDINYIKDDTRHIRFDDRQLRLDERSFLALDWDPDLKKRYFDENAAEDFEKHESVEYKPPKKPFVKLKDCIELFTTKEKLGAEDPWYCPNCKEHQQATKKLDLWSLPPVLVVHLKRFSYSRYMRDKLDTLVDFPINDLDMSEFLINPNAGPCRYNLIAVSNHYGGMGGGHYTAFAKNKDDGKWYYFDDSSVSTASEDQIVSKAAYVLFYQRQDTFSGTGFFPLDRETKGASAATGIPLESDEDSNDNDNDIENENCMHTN
In short: as §1

[10] = biological target: USP16 (UniProt Q9Y5T5)
USP16, sequence (Q9Y5T5 whole entry, looked up): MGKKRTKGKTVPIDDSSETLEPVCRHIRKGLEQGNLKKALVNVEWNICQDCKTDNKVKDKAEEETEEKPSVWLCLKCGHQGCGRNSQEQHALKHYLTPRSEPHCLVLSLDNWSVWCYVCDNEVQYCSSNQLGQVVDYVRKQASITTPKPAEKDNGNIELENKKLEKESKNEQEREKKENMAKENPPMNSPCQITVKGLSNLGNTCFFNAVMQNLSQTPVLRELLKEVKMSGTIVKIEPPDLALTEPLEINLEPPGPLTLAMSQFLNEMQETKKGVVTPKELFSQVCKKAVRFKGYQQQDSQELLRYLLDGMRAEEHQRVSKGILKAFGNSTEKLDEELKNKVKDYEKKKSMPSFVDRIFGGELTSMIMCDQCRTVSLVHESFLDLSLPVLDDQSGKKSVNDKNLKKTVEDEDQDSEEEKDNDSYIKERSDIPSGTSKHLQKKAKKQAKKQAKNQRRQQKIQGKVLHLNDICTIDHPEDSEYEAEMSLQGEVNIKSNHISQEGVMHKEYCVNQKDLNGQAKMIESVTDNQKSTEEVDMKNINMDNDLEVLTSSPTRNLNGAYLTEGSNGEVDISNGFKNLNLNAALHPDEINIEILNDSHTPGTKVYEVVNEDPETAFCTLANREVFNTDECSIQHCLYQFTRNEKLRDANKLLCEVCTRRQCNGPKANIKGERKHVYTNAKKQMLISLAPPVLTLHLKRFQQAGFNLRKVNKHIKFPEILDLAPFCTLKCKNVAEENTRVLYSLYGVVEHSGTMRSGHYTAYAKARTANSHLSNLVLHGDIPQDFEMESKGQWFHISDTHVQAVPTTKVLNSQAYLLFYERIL
In short: as §1

Measured: log2 ratio of Biotin-Ahx-Ub-VS probe labelling

Cc1ncc2c(n1)CCN(C(=O)CCl)C2
inactive: [1] -0.152 | [2] -0.47 | [3] 0.0188 | [4] 0.0625 | [5] -0.771 | [6] 0.268 | [7] 0.0568 | [8] -0.242 | [9] -0.636 | [10] -0.136
